# Laboratory results: PMC11006913
# Positions count from the first letter of the chain named.
# What was measured:
# Assay in all cases: PBM; 200 nM protein, PBS
# Conditions in all cases: dsDNA, one strand shown
# HOXD13 [1] = target: HOXD13 (Homo sapiens, UniProt P35453 263-343, T313R)
# HOXD13 [2] = target: HOXD13 (Homo sapiens, UniProt P35453 263-343)
# HOXD13 [3] = target: HOXD13 (Homo sapiens, UniProt P35453 263-343, T313A)
# SIX6 = target: T1, SIX6 (Homo sapiens, UniProt O95475 114-200, T165A)
# T1 sequence: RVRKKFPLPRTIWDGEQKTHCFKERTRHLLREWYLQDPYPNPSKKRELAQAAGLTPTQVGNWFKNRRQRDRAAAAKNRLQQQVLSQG
# NKX2-6 [4] = target: T2, NKX2-6 (Homo sapiens, UniProt A6NCS4 118-204)
# T2 sequence: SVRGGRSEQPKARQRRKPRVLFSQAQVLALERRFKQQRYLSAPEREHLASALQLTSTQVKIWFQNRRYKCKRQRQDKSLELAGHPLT
# HOXC9 = HOXC9 (Homo sapiens, UniProt P31274 178-260, R222W)
# Sequence of HOXC9 (P31274 178-260 R222W): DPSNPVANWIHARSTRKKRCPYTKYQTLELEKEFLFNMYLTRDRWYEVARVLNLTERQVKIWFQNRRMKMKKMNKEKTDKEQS
# NKX2-6 [5] = target: T3, NKX2-6 (Homo sapiens, UniProt A6NCS4 118-204, F151L)
# T3 sequence: T2 sequence with F34L
# ALX3 [6] = target: ALX3 (Homo sapiens, UniProt O95076 139-225)
# Sequence of ALX3 (Homo sapiens, UniProt O95076 139-225) (O95076 139-225): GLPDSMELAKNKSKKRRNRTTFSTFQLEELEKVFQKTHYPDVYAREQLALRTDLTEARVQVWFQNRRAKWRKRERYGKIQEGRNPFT
# ALX3 [7] = target: ALX3 (Homo sapiens, UniProt O95076 139-225, L168Q)
# Sequence of ALX3 (Homo sapiens, UniProt O95076 139-225, L168Q) (O95076 139-225 L168Q): as the sequence (O95076 139-225) above, with L30Q counted along it
# PITX2 = PITX2 (Homo sapiens, UniProt Q99697 72-157)
# VAX1 [8] = target: VAX1 (Homo sapiens, UniProt Q5SQQ9 86-172)
# Sequence of VAX1 (Homo sapiens, UniProt Q5SQQ9 86-172) (Q5SQQ9 86-172): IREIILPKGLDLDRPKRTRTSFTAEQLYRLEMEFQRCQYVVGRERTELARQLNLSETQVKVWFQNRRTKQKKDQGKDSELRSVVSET
# VAX1 [9] = target: VAX1 (Homo sapiens, UniProt Q5SQQ9 86-172, T142I)
# Sequence of VAX1 (Homo sapiens, UniProt Q5SQQ9 86-172, T142I) (Q5SQQ9 86-172 T142I): as the sequence (Q5SQQ9 86-172) above, with T57I counted along it
# VAX1 [10] = target: VAX1 (Homo sapiens, UniProt Q5SQQ9 86-172, K157R)
# Sequence of VAX1 (Homo sapiens, UniProt Q5SQQ9 86-172, K157R) (Q5SQQ9 86-172 K157R): as the sequence (Q5SQQ9 86-172) above, with K72R counted along it
# Sequence of HOXD13 (Homo sapiens, UniProt P35453 263-343, T313A) (P35453 263-343 T313A): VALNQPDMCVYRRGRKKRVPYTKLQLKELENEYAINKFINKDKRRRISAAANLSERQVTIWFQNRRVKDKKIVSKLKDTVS
# Sequence of HOXD13 (Homo sapiens, UniProt P35453 263-343, T313R) (P35453 263-343 T313R): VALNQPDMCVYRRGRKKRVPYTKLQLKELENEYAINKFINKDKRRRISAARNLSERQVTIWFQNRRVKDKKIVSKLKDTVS
# Sequence of HOXD13 (Homo sapiens, UniProt P35453 263-343) (P35453 263-343): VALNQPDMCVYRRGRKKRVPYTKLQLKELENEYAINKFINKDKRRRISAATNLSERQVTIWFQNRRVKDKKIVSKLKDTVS
sequence,measurement,setting,value
GCAAGACC,binding signal,HOXD13 [1],"9.62 upbm affinity estimate (log intensity, higher = more binding, comparable within an allelic series)"
same,binding signal,HOXD13 [2],"9.57 upbm affinity estimate (log intensity, higher = more binding, comparable within an allelic series)"
same,binding signal,HOXD13 [3],"9.69 upbm affinity estimate (log intensity, higher = more binding, comparable within an allelic series)"
GACACCAA,binding signal,SIX6,"10.5 upbm affinity estimate (log intensity, higher = more binding, comparable within an allelic series)"
AAGGTGTC,binding signal,SIX6,"10.5 upbm affinity estimate (log intensity, higher = more binding, comparable within an allelic series)"
AATTACGC,binding signal,NKX2-6 [4],"11.3 upbm affinity estimate (log intensity, higher = more binding, comparable within an allelic series)"
ACTTGTTC,binding signal,NKX2-6 [4],"11.7 upbm affinity estimate (log intensity, higher = more binding, comparable within an allelic series)"
GTACTAGA,binding signal,NKX2-6 [4],"12.1 upbm affinity estimate (log intensity, higher = more binding, comparable within an allelic series)"
AAGGTGTA,binding signal,SIX6,"10.1 upbm affinity estimate (log intensity, higher = more binding, comparable within an allelic series)"
GTTTAATA,binding signal,HOXD13 [1],"10.8 upbm affinity estimate (log intensity, higher = more binding, comparable within an allelic series)"
same,binding signal,HOXD13 [2],"11.8 upbm affinity estimate (log intensity, higher = more binding, comparable within an allelic series)"
same,binding signal,HOXD13 [3],"11.6 upbm affinity estimate (log intensity, higher = more binding, comparable within an allelic series)"
AGTGCTAA,binding signal,NKX2-6 [4],"12 upbm affinity estimate (log intensity, higher = more binding, comparable within an allelic series)"
TAATATAA,binding signal,HOXD13 [1],"10.8 upbm affinity estimate (log intensity, higher = more binding, comparable within an allelic series)"
same,binding signal,HOXD13 [3],"11.6 upbm affinity estimate (log intensity, higher = more binding, comparable within an allelic series)"
same,binding signal,HOXC9,"11 upbm affinity estimate (log intensity, higher = more binding, comparable within an allelic series)"
AGGGTGTC,binding signal,SIX6,"10.5 upbm affinity estimate (log intensity, higher = more binding, comparable within an allelic series)"
AACACTCC,binding signal,NKX2-6 [4],"11.3 upbm affinity estimate (log intensity, higher = more binding, comparable within an allelic series)"
TCAACTCA,binding signal,NKX2-6 [4],"11.4 upbm affinity estimate (log intensity, higher = more binding, comparable within an allelic series)"
same,binding signal,NKX2-6 [5],"9.78 upbm affinity estimate (log intensity, higher = more binding, comparable within an allelic series)"
AGTATGTA,binding signal,NKX2-6 [4],"11.6 upbm affinity estimate (log intensity, higher = more binding, comparable within an allelic series)"
same,binding signal,NKX2-6 [5],"9.91 upbm affinity estimate (log intensity, higher = more binding, comparable within an allelic series)"
CGCGGACG,binding signal,NKX2-6 [4],"9.09 upbm affinity estimate (log intensity, higher = more binding, comparable within an allelic series)"
same,binding signal,NKX2-6 [5],"9.22 upbm affinity estimate (log intensity, higher = more binding, comparable within an allelic series)"
ACCGGGGG,binding signal,NKX2-6 [4],"9.31 upbm affinity estimate (log intensity, higher = more binding, comparable within an allelic series)"
same,binding signal,NKX2-6 [5],"9.04 upbm affinity estimate (log intensity, higher = more binding, comparable within an allelic series)"
ACGGACGA,binding signal,NKX2-6 [4],"9.27 upbm affinity estimate (log intensity, higher = more binding, comparable within an allelic series)"
same,binding signal,NKX2-6 [5],"9.49 upbm affinity estimate (log intensity, higher = more binding, comparable within an allelic series)"
GGCACAGA,binding signal,NKX2-6 [4],"9.3 upbm affinity estimate (log intensity, higher = more binding, comparable within an allelic series)"
same,binding signal,NKX2-6 [5],"9.37 upbm affinity estimate (log intensity, higher = more binding, comparable within an allelic series)"
ACTTACAT,binding signal,NKX2-6 [4],"11.6 upbm affinity estimate (log intensity, higher = more binding, comparable within an allelic series)"
same,binding signal,ALX3 [6],"8.97 upbm affinity estimate (log intensity, higher = more binding, comparable within an allelic series)"
same,binding signal,ALX3 [7],"8.46 upbm affinity estimate (log intensity, higher = more binding, comparable within an allelic series)"
same,binding signal,NKX2-6 [5],"9.95 upbm affinity estimate (log intensity, higher = more binding, comparable within an allelic series)"
CCGGCACC,binding signal,NKX2-6 [4],"9.34 upbm affinity estimate (log intensity, higher = more binding, comparable within an allelic series)"
same,binding signal,NKX2-6 [5],"9.34 upbm affinity estimate (log intensity, higher = more binding, comparable within an allelic series)"
ACTACTTA,binding signal,NKX2-6 [4],"13.5 upbm affinity estimate (log intensity, higher = more binding, comparable within an allelic series)"
same,binding signal,NKX2-6 [5],"10.5 upbm affinity estimate (log intensity, higher = more binding, comparable within an allelic series)"
GCCGATCC,binding signal,NKX2-6 [4],"9.45 upbm affinity estimate (log intensity, higher = more binding, comparable within an allelic series)"
same,binding signal,NKX2-6 [5],"9.3 upbm affinity estimate (log intensity, higher = more binding, comparable within an allelic series)"
GCGACAGC,binding signal,NKX2-6 [4],"9.46 upbm affinity estimate (log intensity, higher = more binding, comparable within an allelic series)"
same,binding signal,NKX2-6 [5],"9.41 upbm affinity estimate (log intensity, higher = more binding, comparable within an allelic series)"
CCCGGAAA,binding signal,NKX2-6 [4],"9.48 upbm affinity estimate (log intensity, higher = more binding, comparable within an allelic series)"
same,binding signal,NKX2-6 [5],"9.48 upbm affinity estimate (log intensity, higher = more binding, comparable within an allelic series)"
CGTCCTGC,binding signal,NKX2-6 [4],"9 upbm affinity estimate (log intensity, higher = more binding, comparable within an allelic series)"
same,binding signal,PITX2,"7.8 upbm affinity estimate (log intensity, higher = more binding, comparable within an allelic series)"
same,binding signal,NKX2-6 [5],"9.34 upbm affinity estimate (log intensity, higher = more binding, comparable within an allelic series)"
ACCTCTCA,binding signal,NKX2-6 [4],"12 upbm affinity estimate (log intensity, higher = more binding, comparable within an allelic series)"
same,binding signal,NKX2-6 [5],"9.82 upbm affinity estimate (log intensity, higher = more binding, comparable within an allelic series)"
ATCTTCAC,binding signal,NKX2-6 [4],"11.1 upbm affinity estimate (log intensity, higher = more binding, comparable within an allelic series)"
same,binding signal,NKX2-6 [5],"9.83 upbm affinity estimate (log intensity, higher = more binding, comparable within an allelic series)"
AGTGGCTA,binding signal,NKX2-6 [4],"11.9 upbm affinity estimate (log intensity, higher = more binding, comparable within an allelic series)"
same,binding signal,NKX2-6 [5],"9.95 upbm affinity estimate (log intensity, higher = more binding, comparable within an allelic series)"
GCGTCGCA,binding signal,NKX2-6 [4],"9.48 upbm affinity estimate (log intensity, higher = more binding, comparable within an allelic series)"
same,binding signal,NKX2-6 [5],"9.49 upbm affinity estimate (log intensity, higher = more binding, comparable within an allelic series)"
AGCGGAGC,binding signal,NKX2-6 [4],"9.34 upbm affinity estimate (log intensity, higher = more binding, comparable within an allelic series)"
same,binding signal,NKX2-6 [5],"9.31 upbm affinity estimate (log intensity, higher = more binding, comparable within an allelic series)"
CCACAGCG,binding signal,NKX2-6 [4],"8.94 upbm affinity estimate (log intensity, higher = more binding, comparable within an allelic series)"
same,binding signal,NKX2-6 [5],"9.3 upbm affinity estimate (log intensity, higher = more binding, comparable within an allelic series)"
ACTTGACT,binding signal,NKX2-6 [4],"12.4 upbm affinity estimate (log intensity, higher = more binding, comparable within an allelic series)"
same,binding signal,NKX2-6 [5],"10.4 upbm affinity estimate (log intensity, higher = more binding, comparable within an allelic series)"
CGGGATCC,binding signal,NKX2-6 [4],"9.34 upbm affinity estimate (log intensity, higher = more binding, comparable within an allelic series)"
same,binding signal,NKX2-6 [5],"9.34 upbm affinity estimate (log intensity, higher = more binding, comparable within an allelic series)"
CGCTTAAG,binding signal,NKX2-6 [4],"12.2 upbm affinity estimate (log intensity, higher = more binding, comparable within an allelic series)"
same,binding signal,VAX1 [8],"9.23 upbm affinity estimate (log intensity, higher = more binding, comparable within an allelic series)"
same,binding signal,NKX2-6 [5],"9.9 upbm affinity estimate (log intensity, higher = more binding, comparable within an allelic series)"
same,binding signal,VAX1 [9],"8.86 upbm affinity estimate (log intensity, higher = more binding, comparable within an allelic series)"
same,binding signal,VAX1 [10],"9.02 upbm affinity estimate (log intensity, higher = more binding, comparable within an allelic series)"
ACGGCCAG,binding signal,NKX2-6 [4],"9.26 upbm affinity estimate (log intensity, higher = more binding, comparable within an allelic series)"
same,binding signal,NKX2-6 [5],"9.26 upbm affinity estimate (log intensity, higher = more binding, comparable within an allelic series)"
CAGACTAG,binding signal,NKX2-6 [4],"9.38 upbm affinity estimate (log intensity, higher = more binding, comparable within an allelic series)"
same,binding signal,NKX2-6 [5],"9.36 upbm affinity estimate (log intensity, higher = more binding, comparable within an allelic series)"
